Among the data in PubChem BioAssay (NCI) are growth values, retold here.

This is part of a sample that, as a whole, favours compounds with a hit. Of some 83,000 tested, about 20% had one in any assay.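 For each line, cells grew in 96-well plates with the test compound present at a single concentration for 48 hours.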 Activity calls are given as the source filed them.

The test system of the test is SW-620 colon. Description: NCI-60 one-dose screen, 48 h (100 = growth as untreated, 0 = no growth, -100 = all killed). To be noted: 10 µM unless noted. The method, then: Growth inhibition of the SW-620 human tumor cell line is measured as a screen for anti-cancer activity. Cells are grown in 96 well plates and exposed to the test compound for 48 hours. Compounds are tested at a single concentration, which is 10^-5 M for most compounds. The reported endpoint is percent growth (GI% or GIPRCNT), where numbers from 0 - 100% represent growth inhibition, and numbers from -100% - 0 represent cell death. For example, a value of 40 represents 60% growth inhibition. A value of 0 means no net growth occurred over the course of the experiment. A value of -40 indicates 40% of cells at the beginning of the experiment died by the end of the experiment. A value of -100 means all cells are dead at the end of the experiment.
NCI-60 Human Tumor Cell Lines Screen was performed using the standard one-dose NCI protocol, which is described in more detail at https://dtp.cancer.gov/discovery_development/nci-60/default.htm.
Compounds with GIPRCNT values below 10 were considered active. Activity score was based on GIPRCNT using the following formula: […]
Score is 0 for GIPRCNT values of 100 or above, 50 for GIPRCNT values of 0, and 100 for GIPRCNT values of -100.
As for `O=C1Nc2ccccc2/C1=C/c1cn(CC(O)Cn2cc(/C=C3\C(=O)Nc4ccccc43)c3ccccc32)c2ccccc12` (stereo not given), the growth was -60.4% (active).

For `O=C1C(Br)=CC2C1C1C3CCC3C2(Br)C12OCCO2` (stereo not given), the growth is 17.3% (inactive). With `COC(=O)C(Cc1cnc[nH]1)N1CC(=O)N2[C@@H](c3ccccc3)SC[C@H]2C1=O` (stereo not given in full), the growth was 108% (inactive). As for `CCCCCCCCC1OC1CCCCCCCC(=O)O` (stereo not given), the growth is 108% (inactive). For the molecule `CC#Cc1nc(Nc2cc(C)[nH]n2)c2ccccc2n1`, the growth was -1.25% [100 µM] (active). The result for `Cc1nnc(/N=C2\NC(=O)/C(=C/C=C/c3ccccc3)S2)s1` reads 74.1% (inactive); that for `COc1ccc(/C=N/c2cc(C(C)(C)C)nn2-c2ccccc2)cc1`, 101% (inactive); that for `O=C(O)c1ccc(-c2nn(-c3ccc(C(=O)O)cc3)cc2CNc2ccc(Br)cc2)cc1`, 107% (inactive). For `CCOc1ccc(Br)cc1/C=C(\C#N)c1ccc([N+](=O)[O-])cc1`, the growth is 86.6% (inactive).

In the case of `C=C(NC(=O)[C@H](C(C)C)N(C)c1cccc2[nH]ccc12)C(=O)OC`, the growth is 110% (inactive). On to `O=C(/C(Br)=C/c1ccccc1)c1ccccc1`, for which the growth is -77.3% (active). The result for `COc1cc(OC)c(/C=C/c2ccc3ccccc3[n+]2C)c(OC)c1` reads 13.5% (inactive); that for `COc1cc(CNC(=O)CCCC/C=C/C(C)C)ccc1OCc1nnc(Nc2ccccc2F)o1`, 98.9% (inactive); that for `CC(C)(C)c1ccc([I+]c2ccc(C(C)(C)C)cc2)cc1`, 14.9% (inactive).

In the case of `Cc1ccnc2c(NC(C)CCCN)cc(O)c(O)c12` (stereo not given), the growth was 100% (inactive). The value for `OCCN1CCN(CC/C=C2/c3ccccc3Sc3ccc(C(F)(F)F)cc32)CC1` was 83.5% (inactive). For the molecule `COc1cc([C@@H]2c3cc4c(cc3[C@H](O)[C@H]3COC[C@@H]23)OCO4)cc(OC)c1OC`, the growth is 54.4% (inactive).

Regarding `CC(C)OC(=O)[C@H](C)N[P@@](=O)(OC[C@@]1(C)O[C@@H](n2cc(F)c(N)nc2=O)C[C@@H]1O[P@](=O)(N[C@@H](C)C(=O)OC(C)C)Oc1ccccc1)Oc1ccccc1`, the growth was 61.1% (inactive).

Turning to `Nc1cc(N)c2nc(NCCc3ccc(Cl)c(Cl)c3)cnc2c1`, the growth is 51.3% (inactive). The value for `CCCCCCC(C(=O)OCC)(C(=O)OCC)C1CCCCCC1` was 99.1% (inactive); that for `CC[C@H](Nc1ncnc2nc[nH]c12)c1nc2cccc(NCc3ccc(C(=O)NO)o3)c2c(=O)n1-c1ccccc1` was 107% (inactive); that for `CCCC[N+](C)(N)CCCC` was 101% (inactive). The value for `CCCCCCCCCCCCc1ccc([N+](CC)(CC)CC)cc1` was 58.8% (inactive). The value for `NCCCOc1cc2ccccc2cc1C(=O)Nc1ccc(Cl)cc1OC(=O)c1cc2ccccc2cc1OCCCN` was -94.9% (active); that for `Cc1cc(CSc2ccc(Cl)cc2)ccc1N` was 126% (inactive). As for `Cc1ccc(S(=O)(=O)N/N=C2\CC3CCC2C3)cc1` (stereo not given), the growth was 106% (inactive). As for `Cc1c(Cc2ccccc2)c(=O)oc2c(C)c(OCC(=O)n3nc(C#N)cc3N)ccc12`, the growth was 101% (inactive). The value for `Cc1ccc(S(=O)(=O)NC(CCC(=O)Nc2ccccc2)C(=O)Nc2ccccc2)cc1` (stereo not given) was 11.1% (inactive); that for `O=C1/C(=C/c2ccc(Cl)cc2)CCC/C1=C\c1ccc(Cl)cc1` was 30.6% (inactive).

As for `COc1ccc(-n2nnnc2-c2cn[nH]c2C(F)(F)F)cc1`, the growth is 94.6% (inactive). The result for `O=C(c1ccccc1)c1ccccc1-c1ccccc1` reads 15.8% (inactive). The result for `CC(O)CN(CCO)CCN(CCO)CC(C)O` (stereo not given) reads 105% (inactive).

In the case of `CCC(C)[C@H](NC(=O)Nc1cc(C(F)(F)F)cc(C(F)(F)F)c1)C(=O)N[C@@H](Cc1cn(C)cn1)C(=O)OC` (stereo not given in full), the growth is -58.3% [100 µM] (active).

For the molecule `CCCOC(=O)c1c(C)n(C)c2scc[n+]12`, the growth is 77.8% (inactive). With `CC(=O)/C(=C\c1c(-c2ccccc2)[nH]c2ccccc12)S(=O)(=O)c1ccccc1`, the growth is 12.1% (inactive). The value for `NC(N)=Nc1ccc(/C=C2\C=Cc3ccccc32)cc1` was 33.5% (inactive); that for `C/C(=N\Nc1ccc(Cl)cn1)c1ccc2ccccc2n1` was 27.5% (inactive); that for `Oc1ccccc1/C=N/N=C/c1c(O)ccc2ccccc12` was 95% (inactive). The result for `O=C(Nc1cccc(Cn2c(=O)[nH]c3ccc(Oc4ncccn4)cc3c2=O)c1)c1cccc(F)c1` reads 95.3% (inactive). The result for `COc1cccc2c1n([O-])c1cccc(OC)c1[n+]2=O` reads 68% (inactive).
